# Measurements: article PMC4336329 (PLoS ONE, 2015)
# The campaign covered roughly 310,000 compounds. About 14,000 (4.5%) showed an effect of 50% or more. The effect is printed as a negative number. The full list was thinned out, with strong results kept by preference.
# Molecular target: human ether-à-go-go-related gene (hERG) potassium channel (human, UniProt Q12809)
# Test: primary screen, population patch clamp on CHO cells stably expressing hERG; higher = less effect of the substance
# 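Note: peak tail current of the secondary pulse compared with the same well before compound.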
# Chain of human ether-à-go-go-related gene (hERG) potassium channel (Q12809 whole entry, looked up): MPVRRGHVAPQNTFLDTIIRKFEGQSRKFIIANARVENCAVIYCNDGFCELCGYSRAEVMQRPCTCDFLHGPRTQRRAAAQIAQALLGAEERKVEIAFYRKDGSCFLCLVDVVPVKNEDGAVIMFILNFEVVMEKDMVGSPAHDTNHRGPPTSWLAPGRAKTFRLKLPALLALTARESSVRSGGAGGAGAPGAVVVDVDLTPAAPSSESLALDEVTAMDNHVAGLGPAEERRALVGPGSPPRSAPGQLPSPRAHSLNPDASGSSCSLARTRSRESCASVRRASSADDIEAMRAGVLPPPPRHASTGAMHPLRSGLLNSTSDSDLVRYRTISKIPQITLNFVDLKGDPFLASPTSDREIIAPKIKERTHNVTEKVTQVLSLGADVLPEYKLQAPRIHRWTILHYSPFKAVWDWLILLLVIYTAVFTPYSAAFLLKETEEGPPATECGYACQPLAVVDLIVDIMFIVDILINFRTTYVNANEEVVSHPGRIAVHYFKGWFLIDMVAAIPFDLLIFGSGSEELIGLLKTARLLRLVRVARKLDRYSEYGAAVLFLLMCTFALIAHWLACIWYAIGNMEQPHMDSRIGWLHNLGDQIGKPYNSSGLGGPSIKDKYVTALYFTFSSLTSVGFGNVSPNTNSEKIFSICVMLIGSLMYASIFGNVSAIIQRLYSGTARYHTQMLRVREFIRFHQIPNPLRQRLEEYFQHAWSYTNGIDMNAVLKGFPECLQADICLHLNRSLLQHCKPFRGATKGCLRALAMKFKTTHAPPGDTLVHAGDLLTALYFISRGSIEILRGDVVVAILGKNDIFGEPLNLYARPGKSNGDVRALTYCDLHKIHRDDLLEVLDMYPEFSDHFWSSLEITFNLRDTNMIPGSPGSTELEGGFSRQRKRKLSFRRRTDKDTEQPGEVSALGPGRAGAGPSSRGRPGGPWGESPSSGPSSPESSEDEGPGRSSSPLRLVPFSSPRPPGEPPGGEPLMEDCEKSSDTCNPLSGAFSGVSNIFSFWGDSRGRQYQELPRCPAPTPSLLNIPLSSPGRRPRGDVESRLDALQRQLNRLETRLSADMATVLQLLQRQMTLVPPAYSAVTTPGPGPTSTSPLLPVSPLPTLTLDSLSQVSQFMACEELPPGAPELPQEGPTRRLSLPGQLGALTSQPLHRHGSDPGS
row,SMILES,"hERG current change (%, negative = inhibition) at 10uM [%]"
1,Cc1cc(C(F)F)nn1CC(=O)NC1CCCC1,1.56
2,CCN(CC)CCCNC(=O)c1cc2c(-c3cccc(OC)c3)nn(C)c2s1,-44.7
3,CCCS(=O)(=O)N1CCC(C(=O)NCCCOC)CC1,-0.339
4,O=C(Nc1nc2n(n1)C(c1ccc(Cl)cc1)CC(c1ccc(Cl)cc1)N2)c1ccco1 (centres unmarked),-38.3
5,Cc1c(C(=O)NCc2cccnc2)sc2nc(-c3ccc(F)cc3)cn12,-40.4
6,O=C(OCC(=O)N1CCCC1=O)c1nc(Cl)c(Cl)c(Cl)c1Cl,-60.4
7,COc1ccc(OC)c(/C=N/N(CCC#N)C2=NS(=O)(=O)c3ccccc32)c1,6.86
8,Cc1ccc(CCNC(=O)c2ccc3nc4ccccc4c(=O)n3c2)cc1,6.08
9,Cn1c(=O)n(CC(N)=O)c(=O)c2c1nc1n2CCCN1Cc1ccccc1,14.8
10,COc1ccc(OC)c(Nc2nc(NCCO)c3ccccc3n2)c1.Cl,-44.4
11,COc1ccc(/C=C2\S/C(=N/S(=O)(=O)c3cccs3)NC2=O)cc1,8.45
12,CN(C)c1ccc(N=C/C=C2\N(C)c3ccccc3C2(C)C)cc1,-82.8
13,Cc1cc(CC(C)C)n(-c2nc3ccccc3c(=O)n2OCc2ccccc2)n1,-7.08
14,Clc1ccc(-[n+]2c(-c3cccc(Br)c3)[nH]c3nc4ccccc4nc32)cc1,13.5
15,Cc1c(NC(=O)COc2cccc(Cl)c2Cl)c(=O)n(-c2ccccc2)n1C,-71.4
16,Nc1ccccc1SCC1CSc2nc3ccccc3c(=O)n21 (centres unmarked),-45.2
17,CCCC[n+]1ccc(-c2nc3ccc([N+](=O)[O-])cc3[nH]2)cc1,-59.5
18,Cc1cccc(-c2nnc(SCC(=O)O)n2Cc2ccccc2)c1,-6.26
19,CCn1ncc(/C=C/C(=O)c2ccccc2)c1C,5.83
20,Cc1cccc(NC(=O)CCN2C(=O)C3C4C=CC(C4)C3C2=O)c1 (centres unmarked),13.6
21,Cc1cccc(-n2c(O)c(C=NCc3ccccn3)c3ccccc3c2=O)c1,-60.9

row,SMILES,"hERG current change (%, negative = inhibition) at 10uM [%]"
1,CC(C)N(CCNS(=O)(=O)c1ccc(Cl)cc1)C(C)C.Cl,-28.1
2,O=C(NCCc1c[nH]c2ccccc12)C1CCN(Cc2ccc(Br)cc2)CC1,-54
3,O=C(NCc1ccco1)/C(=C/c1ccc(F)cc1)NC(=O)c1ccccc1,-14.1
4,O=C(O)C(=O)O.c1ccc(COc2ccc(OCCN3CCCCC3)cc2)cc1,-70.2
5,CCCc1nc(N2CCCC2)c(C#N)c2c1CCCC2,4.06
6,C=CCN1CCN(C(=O)CCc2ccccc2)CC1,13.8
7,CCCCN(CCCC)CCNC(=O)CSCc1ccc(C)cc1.O=C(O)C(=O)O,-63.2
8,CC(C)c1ccccc1OCCNC(=O)c1cccnc1,-1.33
9,OC1(c2ccc(F)cc2)CN(c2ccccc2)C2=[N+]1CCS2.[Br-] (centres unmarked),-13.9
10,O=C(CSc1nc2c(c(=O)n1-c1ccc(Br)cc1)SCC2)NCC1CCCO1 (centres unmarked),-60.9
11,CCOc1ccc(C(=O)c2cc([N+](=O)[O-])ccc2N2CCOCC2)cc1,-20.4
12,CCc1ccc(NC(=O)Cn2nc(C)n3cccc3c2=O)cc1,15
13,CCn1c(SCC(=O)Nc2cc(NC(C)=O)ccc2OC)nnc1-c1ccccn1,4.03
14,COc1ccc(OCC(=O)NCCCN2CCOCC2)cc1,10.7
15,CN(C)CCCN(C(=O)c1nc2ccccc2s1)c1nc2ccc(F)cc2s1.Cl,4.17
16,O=[N+]([O-])c1ccc2c(c1)C(N1CCOCC1)/C(=C/COc1ccc(F)cc1)O2 (centres unmarked),-26
17,O=C(c1cccs1)N1CCCC(c2nc3c(nnn3Cc3cccc(Cl)c3)c(=O)[nH]2)C1 (centres unmarked),-36.6
18,COC(=O)c1ccc(C(=S)N2CCCCC2)cc1,8.89
19,Cc1ccc2c(c1)N(C(=O)CCC(=O)NC1CCN(Cc3ccccc3)CC1)CC(C)O2 (centres unmarked),-67.1
20,Cn1c(=O)n(C)c2cc(N3CCOCC3)c(NC(=O)c3cccc(Cl)c3)cc21,5.25
21,CCC1Oc2ccc(C)cc2N(CC(=O)NCCC2=CCCCC2)C1=O (centres unmarked),-16

row,SMILES,"hERG current change (%, negative = inhibition) at 10uM [%]"
1,O=[N+]([O-])c1ccccc1/C=C/CN1CCCCC1,-6.44
2,Cc1ccc(S(=O)(=O)N2CCCN(C(C)c3nc4ccccc4c(=O)[nH]3)CC2)cc1 (centres unmarked),-25.6
3,O=c1c2[nH]c3ccc(F)cc3c2ncn1CCCn1ccnc1,-61.1
4,Cn1ncc(Cl)c(Oc2ccc(C(C)(C)C)cc2)c1=O,-26
5,Cc1ccc(-n2cc(CNC(C)c3cnn(C)c3C)c(-c3ccc(F)cc3)n2)cc1 (centres unmarked),-30.7
6,O=c1[nH]c2ccccc2cc1CN(CC1CCCO1)S(=O)(=O)c1ccc(Cl)cc1 (centres unmarked),-75.1
7,O=C(CCS(=O)(=O)Cc1ccccc1)N1CCc2ccccc2C1,-0.206
8,COc1cc(NC(=S)NCc2cccnc2)c(OC)cc1Cl,-27.9
9,C[C@H]1CCC(=O)N([C@H](CSc2ccc(Br)cc2)Cc2ccccc2)CC1,7.31
10,CCn1c2ccccc2c2cc(NC(=O)c3cccc([N+](=O)[O-])c3C)ccc21,7.76
11,COc1cc2nc(Nc3cccc(F)c3)nc(N)c2cc1OC.Cl,-17.7
12,CC(C)c1ccc(C(O)c2cnc(C(C)C)n2C)cc1 (centres unmarked),-27.5
13,COc1ccccc1N1CCN(c2nc3ccccc3nc2C(C#N)C(=O)OC(C)C)CC1 (centres unmarked),-12
14,Cc1ccccc1Nc1cc(C(=O)NCC2CCCO2)c2ccccc2n1 (centres unmarked),-15.6
15,Cc1ccc(N(CC2CO2)S(=O)(=O)c2ccccc2[N+](=O)[O-])cc1 (centres unmarked),1.23
16,O=C(CSc1nnc(SCc2ccc(Cl)cc2)s1)c1ccc2c(c1)OCO2,9.81
17,Cc1ccc(NC(=O)C2CCC(CNC(=O)[C@@H]3Cc4ccccc4CN3)CC2)cc1 (some centres unmarked),-25.8
18,Cc1ccc(CC(=O)N2CCN(C)CC2)cc1,18.1
19,COc1ccc(Cl)cc1NC(=S)NCc1ccccn1,9
20,CN(CC(=O)Nc1cccc(F)c1)C(=O)CCCNC(=O)c1ccc(Cl)cc1,-36.7
21,O=C(O)CN1c2cccc3cccc(c23)S1(=O)=O,32.4

row,SMILES,"hERG current change (%, negative = inhibition) at 10uM [%]"
1,Cn1c(=O)c2c(nc(CN3CCc4ccccc4C3)n2Cc2cccc(Cl)c2)n(C)c1=O,-53.9
2,O=C(Cn1cnc2c(nnn2Cc2ccc(F)cc2)c1=O)NCc1ccc2c(c1)OCO2,-17.2
3,NCCCN1CCN(c2ccccc2)CC1,-8.45
4,N#Cc1nc(COc2ccccc2Cl)oc1NCc1cccnc1,-51.2
5,COc1ccc(C(=O)COC(=O)c2ccc3c(c2)OCO3)c(OC)c1,-16.9
6,CCOC(=O)c1ccccc1NC(=O)c1c(O)[nH]c(=S)[nH]c1=O,15.6
7,Cc1nc(N)nc(SCc2ccc([N+](=O)[O-])cc2)c1N,-74.6
8,Cc1cc(C=C2C(=O)N(C)C(=O)N(C)C2=O)c(C)n1-c1ccccc1,17.5
9,Cc1ccccc1-c1cc(C(=O)N2CCCC2)c2ccccc2n1,-47.9
10,N#Cc1ccc(N2CCOCC2)nc1,-0.729
11,Cc1ccc(S(=O)(=O)N(CC(O)CN2C(=O)NC(C)(C)C2=O)c2ccccc2)cc1 (centres unmarked),-37.7
12,O=C(CSc1nnc(Cn2c(=O)sc3ccccc32)n1-c1ccccc1)N1CCCCCC1,-12.5
13,Cc1oc2cc(Br)c(O)c(Br)c2c1-c1ccccc1,-13.5
14,CCN(CC)S(=O)(=O)c1ccc(N2CCCC2)c(NC(=O)CC(C)(C)C)c1,-2.34
15,O=C(CSc1nc2c(c(=O)n1-c1ccc(F)cc1)SCC2)Nc1ccc2c(c1)OCO2,-2.35
16,CCn1cc(C(=O)N2CCCC(C(=O)c3ccc4ccccc4c3)C2)cn1 (centres unmarked),-18.1
17,O=C(CCN1CCCCC1)Nc1ccc(Cl)cc1C(=O)c1ccccc1,-72.6
18,O=NN(CCc1ccncc1)c1ccc(OCc2ccccc2)cc1,-65.2
19,CCC(=O)N1CCN(c2ccc(OC)cc2[N+](=O)[O-])CC1,-19.5
20,O=C(N/N=C/c1ccc([N+](=O)[O-])cc1)c1cccnc1,0.658
